This note sets out measurements from the antibiotic and cytotoxicity screens of Wong et al. (2023).

Structures are written as SMILES. The whole screen tested about 39,000 compounds, of which about 500 (1.3%) were called active. The sample as a whole holds a higher share of actives than the screen did.

In the experiment the test system is S. aureus RN4220. Briefly: growth inhibition call (relative growth <= 0.2). To be noted: 50 µM.
For the compound `C[C@@H]1CCCCO[C@H](CN(C)C(=O)CCC(F)(F)F)[C@H](C)CN([C@H](C)CO)C(=O)c2cc(NS(=O)(=O)c3cccs3)ccc2O1`, the growth inhibition call is “inactive”.

For the compound `CCNC(=O)C[C@@H]1CC[C@H]2[C@@H](COC[C@H](O)CN2C(=O)Nc2c(C)noc2C)O1`, the growth inhibition call was “inactive”.

For the compound `CC(C)C[C@@H]1NC(=O)[C@@H](C(C)C)NC(=O)[C@@H]2CCCN2C(=O)[C@@H](CC(=O)O)NC(=O)[C@@H](Cc2c[nH]c3ccccc23)NC1=O`, the growth inhibition call is “inactive”.

In the case of `CC1=C(C(=O)O)N2C(=O)C(NC(=O)C(N)c3ccccc3)C2SC1` (stereo not drawn), the growth inhibition call was “inactive”.

For `COc1ccc(S(=O)(=O)Nc2ccc3c(c2)C(=O)N([C@@H](C)CO)C[C@H](C)[C@@H](CN(C)S(C)(=O)=O)OCCCC[C@@H](C)O3)cc1`, the growth inhibition call was “inactive”.

Regarding `C[C@@H]1[C@@H](c2ccccc2)OC(=O)[C@@H]2[C@H]3C(=O)N([C@@H](C)CO)[C@@H]4C(=O)N(Cc5ccccc5)CC=C[C@]34O[C@@H]2/C=C/CCC(=O)N1C`, the growth inhibition call was “inactive”.

With `Cc1noc(C)c1NC(=O)N[C@@H]1CC[C@H](CC(=O)N2CCN(C)CC2)O[C@H]1CO`, the growth inhibition call was “inactive”.

`COc1ccc(CN(C)C[C@@H]2Oc3ccc(NC(=O)Nc4ccc(C(F)(F)F)cc4)cc3C(=O)N([C@H](C)CO)C[C@@H]2C)cc1`: the growth inhibition call is “active”.

For the compound `COc1ccc(Nc2ccc(-c3ccncc3)s2)cc1Cl`, the growth inhibition call is “inactive”.

With `C[C@H]1CN([C@@H](C)CO)C(=O)c2cccc(NC(=O)Nc3ccc(C(F)(F)F)cc3)c2O[C@H]1CN(C)C(=O)Nc1ccc(F)cc1`, the growth inhibition call was “inactive”.

With `CCCSc1nc(N[C@@H]2C[C@H]2c2ccc(F)c(F)c2)c2nnn([C@@H]3C[C@H](OCCO)[C@@H](O)[C@H]3O)c2n1`, the growth inhibition call is “active”.

As to `COc1cc(/C=C/c2cc(/C=C/c3ccc(O)c(OC)c3)n(Cc3ccc4c(c3)OCO4)c(=S)n2)ccc1O`, the growth inhibition call is “inactive”.

`Cc1noc(C)c1NC(=O)Nc1ccc2c(c1)C(=O)N([C@H](C)CO)C[C@H](C)[C@H](CN(C)C(=O)Nc1ccc(C(F)(F)F)cc1)O2`: the growth inhibition call is “active”.

`Cc1noc(C)c1S(=O)(=O)Nc1ccc2c(c1)C(=O)N([C@H](C)CO)C[C@H](C)[C@H](CN(C)S(=O)(=O)c1ccc(F)cc1)O2`: the growth inhibition call is “inactive”.

`C[C@H](CO)N1C[C@H](C)[C@@H](CN(C)Cc2ccc(C(F)(F)F)cc2)Oc2ccc(NS(C)(=O)=O)cc2C1=O`: the growth inhibition call was “inactive”.

Turning to `CNC[C@H]1OCCCC[C@@H](C)Oc2ccc(NC(=O)Nc3ccc(C(F)(F)F)cc3)cc2C(=O)N([C@H](C)CO)C[C@H]1C`, the growth inhibition call was “active”.

For the compound `C[C@@H]1CN([C@H](C)CO)C(=O)c2c(c3ccccc3n2C)-c2ccccc2CO[C@@H]1CN(C)C(=O)c1cc(Cl)cc(Cl)c1`, the growth inhibition call was “inactive”.

Take `C[C@@H]1CCCCO[C@@H](CN(C)CC2CC2)[C@@H](C)CN([C@H](C)CO)C(=O)c2cc(NC(=O)Nc3ccc(C(F)(F)F)cc3)ccc2O1`: the growth inhibition call is “inactive”.

Consider `C[C@@H]1CCCCO[C@@H](CN(C)C(=O)Nc2ccc(C(F)(F)F)cc2)[C@H](C)CN([C@H](C)CO)C(=O)c2cc(NS(=O)(=O)c3cn(C)cn3)ccc2O1`, for which the growth inhibition call is “inactive”.

Regarding `Cl.N=C(N)n1cccn1`, the growth inhibition call is “active”.

With `CN([NH2+][O-])c1ccc(O)c(O)c1`, the growth inhibition call is “inactive”.

As to `COc1cccc(OC)c1C(=O)NN`, the growth inhibition call is “inactive”.

Take `NCc1cc2ccccc2s1`: the growth inhibition call is “inactive”.

Consider `Cc1noc(C)c1NC(=O)N(C)C[C@@H]1OCCCC[C@@H](C)Oc2ccc(NC(=O)C3CCCCC3)cc2C(=O)N([C@@H](C)CO)C[C@@H]1C`, for which the growth inhibition call is “inactive”.

Take `O=C(C[C@@H]1CC[C@H]2[C@@H](COC[C@H](O)CN2C(=O)Nc2cccc(F)c2)O1)NCCCN1CCOCC1`: the growth inhibition call was “inactive”.

In the case of `COc1ccc2c(c1)n(CCN)c(=O)n2C(=O)[C@@H]1C[C@H](C)CC[C@H]1C(C)C`, the growth inhibition call was “active”.

Consider `C[C@H](CO)N1C[C@H](C)[C@H](CN(C)S(C)(=O)=O)Oc2ncc(C#CCN(C)C)cc2C1=O`, for which the growth inhibition call was “inactive”.

As for `COc1ccc(CN(C)C[C@H]2Oc3c(NS(=O)(=O)c4cn(C)cn4)cccc3C(=O)N([C@@H](C)CO)C[C@@H]2C)cc1`, the growth inhibition call was “inactive”.

With `Clc1ccc(CON=C(Cn2ccnc2)c2ccc(Cl)cc2Cl)c(Cl)c1.O=[N+]([O-])O`, the growth inhibition call is “active”.

Take `NCC[C@H]1CC[C@@H](NC(=O)Nc2ccc(F)cc2)[C@@H](CO)O1`: the growth inhibition call was “inactive”.

In the case of `O=C(N[C@H](c1ccc(F)cc1)c1ccc2ccccc2n1)C1CCN(CCOc2ccc(Cl)cc2)CC1`, the growth inhibition call was “active”.

Consider `C[C@@H]1CCCCO[C@@H](CN(C)Cc2ccncc2)[C@@H](C)CN([C@H](C)CO)C(=O)c2cc(NC(=O)Nc3ccc(F)cc3)ccc2O1`, for which the growth inhibition call was “inactive”.

In the case of `C[C@H](CO)N1C[C@H](C)[C@@H](CN(C)Cc2ccc(-c3ccccc3)cc2)Oc2c(NC(=O)Nc3ccc(C(F)(F)F)cc3)cccc2C1=O`, the growth inhibition call was “inactive”.

As to `COc1cc(C)c(C(=O)Oc2cc(C)c(C(=O)O)c(O)c2)c(O)c1`, the growth inhibition call was “inactive”.

With `CO[C@H]1O[C@H](COC(=O)NCCCCCC(=O)NO)[C@@H](OC(=O)Nc2ccccc2)[C@@H]2OC(=O)[C@H](Cc3cccc(Br)c3)C/C=C/C[C@@H](Cc3cccc(Br)c3)C(=O)O[C@@H]12`, the growth inhibition call is “inactive”.

Regarding `COCCOC(=O)N1C(=O)[C@@]2(c3cc(C#CCC(C(=O)OC)C(=O)OC)ccc31)[C@H](c1ccc(OCCO)cc1)N1[C@H](c3ccccc3)[C@H](c3ccccc3)OC(=O)[C@H]1[C@@H]2C(=O)N1CCCCCCC1`, the growth inhibition call is “inactive”.

Turning to `C[C@H]1CCCCO[C@H](CN(C)C(=O)Nc2ccccc2)[C@@H](C)CN([C@@H](C)CO)C(=O)c2cc(NC(=O)Cc3ccccc3)ccc2O1`, the growth inhibition call is “inactive”.

Turning to `S=c1ccss1`, the growth inhibition call was “active”.

In the case of `C[C@H](CO)N1C[C@H](C)[C@H](CN(C)S(=O)(=O)c2ccccc2)Oc2ccc(NS(C)(=O)=O)cc2C1=O`, the growth inhibition call is “inactive”.

As for `COc1ccc(NC(=O)Nc2ccc3c(c2)C(=O)N([C@H](C)CO)C[C@H](C)[C@H](CN(C)C(=O)C2CCCCC2)OCCCC[C@H](C)O3)cc1`, the growth inhibition call was “inactive”.

Consider `COc1ccccc1-c1ccc2c(c1)O[C@@H](CN(C)C(=O)c1cccnc1)[C@@H](C)CN([C@@H](C)CO)S2(=O)=O`, for which the growth inhibition call was “inactive”.

On to `C[C@H](N)C(=O)NCC(=O)N[C@H]1CSSC[C@@H](C(=O)O)NC(=O)[C@H](CO)NC(=O)[C@H]([C@@H](C)O)NC(=O)[C@H](Cc2ccccc2)NC(=O)[C@H]([C@@H](C)O)NC(=O)[C@H](CCCCN)NC(=O)[C@H](Cc2c[nH]c3ccccc23)NC(=O)[C@H](Cc2ccccc2)NC(=O)[C@H](Cc2ccccc2)NC(=O)[C@H](CC(N)=O)NC(=O)[C@H](CCCCN)NC1=O`, for which the growth inhibition call was “inactive”.

Turning to `C[C@H]1CN([C@@H](C)CO)C(=O)Cc2cc(NS(=O)(=O)c3ccc(F)cc3)ccc2O[C@@H]1CN(C)S(C)(=O)=O`, the growth inhibition call is “inactive”.

`CO/N=C1\CN(c2nc3c(cc2F)c(=O)c(C(=O)O)cn3C2CC2)C[C@@H]1CN`: the growth inhibition call was “active”.

In the case of `C[C@H]1c2cccc(O)c2C(=O)C2=C(O)[C@]3(O)C(=O)[C@@H](C(N)=O)C(=O)[C@@H](N(C)C)[C@@H]3[C@@H](O)[C@@H]21`, the growth inhibition call was “active”.

`CO[C@@H]1CN(C)C(=O)c2ccc(NC(=O)C3CC3)cc2OC[C@H](C)N(C(=O)CN2CCOCC2)C[C@H]1C`: the growth inhibition call was “inactive”.

Regarding `CCn1cc(C(=O)O)c(=O)c2cc(F)c(N3CCN(C)CC3)cc21.CS(=O)(=O)O`, the growth inhibition call is “active”.

For the compound `CC(C)(C)[S@](=O)N1Cc2cc(C(=O)NCc3ccccc3F)nc(-c3cccc(-c4ccncc4)c3)c2[C@@H]1CCO`, the growth inhibition call is “inactive”.

For the compound `C[C@@H]1CN([C@H](C)CO)C(=O)Cc2cc(NS(=O)(=O)c3cn(C)cn3)ccc2O[C@H]1CN(C)CC1CCCCC1`, the growth inhibition call was “inactive”.

For `CC(C)NC(=O)N(C)C[C@@H]1Oc2ccc(NC(=O)C3CCCCC3)cc2CC(=O)N([C@H](C)CO)C[C@H]1C`, the growth inhibition call was “inactive”.

Regarding `Cc1ccc(S(=O)(=O)Nc2ccc3c(c2)C(=O)N([C@@H](C)CO)C[C@H](C)[C@@H](CN(C)Cc2ccc(C(F)(F)F)cc2)OCCCC[C@H](C)O3)cc1`, the growth inhibition call was “inactive”.

Take `C[C@@H]1CN([C@H](C)CO)C(=O)Cc2cc(NC(=O)CCCCCC(=O)Nc3ccccc3N)ccc2O[C@@H]1CN(C)C(=O)Nc1ccc(C(F)(F)F)cc1`: the growth inhibition call was “inactive”.

For the compound `O=C(O)P(=O)(O)O`, the growth inhibition call was “active”.

Take `OC1(c2ccc(Cl)c(C(F)(F)F)c2)CCN(CCCC(c2ccc(F)cc2)c2ccc(F)cc2)CC1` [listing 2 of 2 here]: the growth inhibition call was “inactive”.

On to `OC1(c2ccc(Cl)c(C(F)(F)F)c2)CCN(CCCC(c2ccc(F)cc2)c2ccc(F)cc2)CC1` [listing 1 of 2 here], for which the growth inhibition call was “active”.

Consider `O=C(O)[C@@H]1CCCCN1`, for which the growth inhibition call was “inactive”.

As to `COCCNC(=O)C[C@@H]1CC[C@H]2[C@@H](COC[C@H](O)CN2S(=O)(=O)c2ccccc2C)O1`, the growth inhibition call is “inactive”.

`Cc1noc(C[C@@H]2C[C@@H]3CN(S(C)(=O)=O)C[C@@H]3O2)n1`: the growth inhibition call is “inactive”.

Take `CC(C)NC(=O)N(C)C[C@@H]1Oc2ccc(NC(=O)CCCN(C)C)cc2CC(=O)N([C@@H](C)CO)C[C@H]1C`: the growth inhibition call is “inactive”.

As to `CC(C)[C@@H](N)c1nc2ccccc2[nH]1`, the growth inhibition call is “inactive”.

Turning to `CN(C)c1ccc(O)c2c1C[C@@H]1C[C@@H]3[C@@H](N(C)C)C(=O)C(C(N)=O)=C(O)[C@]3(O)C(=O)[C@H]1C2=O`, the growth inhibition call is “inactive”.

On to `CN1CCN(c2c(F)cc3c(=O)c(C(=O)O)cn4c3c2OCN4C)CC1`, for which the growth inhibition call was “active”.

For the compound `O=C(NCC(=O)N1CC[C@H](N[C@H]2CC[C@@](O)(c3ccc(-c4ncccn4)cn3)CC2)C1)c1cccc(C(F)(F)F)c1`, the growth inhibition call was “inactive”.

For the compound `C[C@@H](C[N+](C)(C)C)OC(N)=O`, the growth inhibition call is “inactive”.

`C[C@@H]1CCCCO[C@H](CN(C)C(=O)CCCN(C)C)[C@H](C)CN([C@@H](C)CO)C(=O)c2cc(NC(=O)Nc3cccc4ccccc34)ccc2O1`: the growth inhibition call was “inactive”.

In the case of `S=c1[nH]cc(-c2ccccc2)[nH]1`, the growth inhibition call is “active”.

With `CO[C@H](CN(C)C(=O)Nc1ccc(C(F)(F)F)cc1)[C@@H](C)CN(Cc1ccccc1Cl)[C@H](C)CO`, the growth inhibition call is “inactive”.

Turning to `Nc1ccc(Sc2ccc3ccccc3c2Cl)c(Cl)c1`, the growth inhibition call was “active”.

With `NCCCCCNC(=O)[C@@H]1C[C@@H]2C(=O)N[C@@H](CCCCN)C(=O)N2[C@@H]1c1cccc(OCCO)c1`, the growth inhibition call is “inactive”.

In the case of `C[C@H]1CCCCO[C@H](CN(C)C)[C@@H](C)CN([C@@H](C)CO)C(=O)c2cc(NC(=O)CCCN(C)C)ccc2O1`, the growth inhibition call was “inactive”.

For the compound `C[C@@H]1CN([C@H](C)CO)C(=O)c2cccc(NC(=O)Nc3ccc(C(F)(F)F)cc3)c2O[C@H]1CN(C)C(=O)Nc1ccccc1`, the growth inhibition call was “inactive”.

As for `C=CCNC(=O)[C@H]1[C@@H]2C(=O)O[C@@H](c3ccccc3)[C@@H](c3ccccc3)N2[C@@H](c2ccc(O)cc2)[C@]12C(=O)Nc1ccc(C#CC3=CCCCC3)cc12`, the growth inhibition call was “inactive”.

As for `C[C@H](CO)N1C[C@H](C)[C@H](CN(C)Cc2ccc(Oc3ccccc3)cc2)Oc2ccc(NS(=O)(=O)c3ccc(F)cc3)cc2CC1=O`, the growth inhibition call is “inactive”.
